Data reported in PubChem BioAssay (EPA / NIEHS).
Activity calls are given as the source filed them. How the source made its calls: active means hit-call score of the fitted dose curve at least 0.9, where 1 is the maximum; inactive means score below 0.9.

Assays:
[1] = ATG_E_Box_CIS: Attagene CIS-FACTORIAL HepG2 Assay for human Enhancer Box (E-box) (AID 2282936); details: HepG2 E-box cis-reporter transcription, actives raise or lower the signal
Outline: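 Transiently transfected HepG2, endogenous TF-driven reporters, 24 h dosing. Readout: RT-PCR plus capillary electrophoresis of fluorescent reporter fragments. Gain or loss of signal fitted bidirectionally against DMSO baseline.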

[2] = ATG_M_61_CIS: Attagene CIS-FACTORIAL HepG2 Assay for M61 Transcription Factor (Internal Marker) (AID 2282937); details: HepG2 Attagene CIS-FACTORIAL M61 internal marker reporter; actives raise or lower the signal
Outline: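 Cells were transfected with reporter units under cis-regulatory promoters, treated with chemicals for 24 h, then lysed for RNA. Reporter transcripts were quantified by RT-PCR and capillary electrophoresis, and activity was fitted bidirectionally against DMSO.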

[3] = ATG_EGR_CIS: Attagene CIS-FACTORIAL HepG2 Assay for human Early Growth Response 1 (EGR1) (AID 2282938); details: HepG2 Attagene CIS-FACTORIAL EGR reporter mRNA; actives raise or lower the signal
Outline: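 Endogenous TF activity in HepG2 liver cells was gauged through cis-promoter reporter constructs transiently transfected. After 24 h dosing, reporter mRNA was quantified by RT-PCR and capillary electrophoresis, and curves fitted in both directions versus DMSO.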

[4] = ATG_M_19_CIS: Attagene CIS-FACTORIAL HepG2 Assay for M19 Transcription Factor (Internal Marker) (AID 2282939); details: HepG2 Attagene CIS-FACTORIAL M19 internal marker reporter; actives raise or lower the signal
Outline: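 Transfect HepG2 with MRTU reporter library → dose chemical, 24 h → isolate total RNA, reverse-transcribe with oligo(dT) → PCR, 6-FAM label, HpaI cut (2 h, 37 C) → capillary electrophoresis. Bidirectional fit vs DMSO.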

[5] = ATG_Ets_CIS: Attagene CIS-FACTORIAL HepG2 Assay for human Erythroblast Transformation Specific (ETS) (AID 2282941); details: HepG2 ETS cis-reporter transcription, actives raise or lower the signal
Outline: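 Bidirectional fit versus DMSO of reporter mRNA signal, detected by RT-PCR and capillary electrophoresis in HepG2 cells transiently transfected with cis-element reporters and dosed 24 h.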

[6] = molecular target: Hepatocyte nuclear factor 3-beta (Homo sapiens) (UniProt Q9Y261); assay: ATG_FoxA2_CIS: Attagene CIS-FACTORIAL HepG2 Assay for human Forkhead box A2 (FOXA2) (AID 2282942); details: HepG2 cis-reporter transcription factor activity, 24 h; actives raise or lower the signal
Sequence of Hepatocyte nuclear factor 3-beta (Homo sapiens) (Q9Y261 whole entry, looked up): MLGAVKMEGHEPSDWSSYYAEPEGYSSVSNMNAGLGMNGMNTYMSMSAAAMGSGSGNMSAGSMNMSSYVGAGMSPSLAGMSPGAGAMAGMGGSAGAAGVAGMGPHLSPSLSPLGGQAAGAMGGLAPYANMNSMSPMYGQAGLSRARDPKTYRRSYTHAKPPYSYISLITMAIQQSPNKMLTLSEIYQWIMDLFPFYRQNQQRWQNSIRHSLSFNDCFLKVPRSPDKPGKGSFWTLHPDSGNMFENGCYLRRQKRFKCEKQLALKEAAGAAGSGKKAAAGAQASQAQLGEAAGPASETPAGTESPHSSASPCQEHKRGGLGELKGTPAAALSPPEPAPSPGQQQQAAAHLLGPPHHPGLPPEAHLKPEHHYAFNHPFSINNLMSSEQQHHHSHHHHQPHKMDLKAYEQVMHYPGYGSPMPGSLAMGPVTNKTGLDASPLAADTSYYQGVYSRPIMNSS
Outline: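 Endogenous transcription factor activity was read in HepG2 cells carrying transiently transfected cis-promoter reporter units. After 24 h dosing, reporter mRNA was quantified by RT-PCR and capillary electrophoresis, and values fitted bidirectionally versus DMSO.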

[7] = ATG_FoxO_CIS: Attagene CIS-FACTORIAL HepG2 Assay for human Forkhead box O (FoxO) (AID 2282943); details: HepG2 Attagene cis-reporter, FoxO element, mRNA; actives raise or lower the signal
Outline: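 HepG2 cells transiently transfected with cis-element-driven reporter units report endogenous FoxO activity. After 24 h chemical exposure, reporter mRNA quantified by RT-PCR, fluorescent labeling, HpaI digestion and capillary electrophoresis; bidirectional fit versus DMSO.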

[8] = ATG_GLI_CIS: Attagene CIS-FACTORIAL HepG2 Assay for human Zinc Finger Protein GLI1 (AID 2282945); details: HepG2, Attagene cis-factorial reporter mRNA, GLI element; actives raise or lower the signal
Outline: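 Transiently transfected HepG2 cells report endogenous transcription factor activity via cis-element-driven reporter units. After 24 h compound exposure, reporter mRNA was measured by RT-PCR with capillary electrophoresis; bidirectional fitting against DMSO baseline.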

[9] = molecular target: Bile acid receptor (Homo sapiens) (UniProt Q96RI1); assay: ATG_IR1_CIS: Attagene CIS-FACTORIAL HepG2 Assay for human Nuclear Receptor Subfamily 1 Group H Member 4 (NR1H4), IR1 submotif (AID 2282946); details: IR1 reporter transcription, actives raise or lower the signal
Sequence of Bile acid receptor (Homo sapiens) (Q96RI1 whole entry, looked up): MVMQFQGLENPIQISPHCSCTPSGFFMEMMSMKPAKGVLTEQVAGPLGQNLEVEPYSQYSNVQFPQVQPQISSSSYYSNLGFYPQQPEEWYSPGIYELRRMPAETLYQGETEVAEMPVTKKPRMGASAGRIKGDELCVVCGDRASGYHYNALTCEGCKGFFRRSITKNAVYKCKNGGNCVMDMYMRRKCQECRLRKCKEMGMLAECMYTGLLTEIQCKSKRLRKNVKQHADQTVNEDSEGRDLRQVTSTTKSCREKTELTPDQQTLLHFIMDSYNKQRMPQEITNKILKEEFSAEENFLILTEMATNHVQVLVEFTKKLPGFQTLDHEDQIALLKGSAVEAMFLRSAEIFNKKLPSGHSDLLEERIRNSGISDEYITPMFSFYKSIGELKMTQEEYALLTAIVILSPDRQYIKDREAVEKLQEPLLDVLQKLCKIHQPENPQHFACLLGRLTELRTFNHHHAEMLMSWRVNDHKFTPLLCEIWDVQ
Outline: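 Fluorescence of capillary-separated, HpaI-digested RT-PCR reporter products gave IR1-element mRNA induction in HepG2 cells 24 h after dosing. Endogenous transcription factors drove the cis-regulated reporters; activity was fitted bidirectionally against DMSO.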

[10] = ATG_GRE_CIS: Attagene CIS-FACTORIAL HepG2 Assay for human Glucocorticoid Response Elements (GRE) (AID 2282947); details: HepG2 GRE cis-reporter, Attagene multiplex mRNA; actives raise or lower the signal
Outline: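 Read-out: fluorescent reporter-transcript fragments separated by capillary electrophoresis after RT-PCR. Transiently transfected HepG2 cells carrying cis-element-driven reporter units were dosed for 24 h; gain or loss of signal fitted against DMSO control.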

[11] = ATG_ISRE_CIS: Attagene CIS-FACTORIAL HepG2 Assay for human Interferon Regulatory Factor 1 (IRF1) binding to an Interferon-Stimulated Response Element (ISRE) (AID 2282948); details: HepG2 ISRE cis-reporter (Attagene), mRNA transcription readout; actives raise or lower the signal
Outline: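 Uses HepG2 liver cells transfected with cis-regulated reporters and measures mRNA 24 h post-dosing through RT-PCR, primer-extension labelling and capillary electrophoresis, with DMSO as negative control.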

[12] = ATG_M_32_CIS: Attagene CIS-FACTORIAL HepG2 Assay for M32 Transcription Factor (Internal Marker) (AID 2282949); details: HepG2 Attagene cis-factorial M32 reporter, mRNA; actives raise or lower the signal;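 further: background control marker of the multiplexed CIS panel rather than a real target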
Outline: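 Transient MRTU transfection of HepG2; 24 h compound treatment; TriZol RNA, oligo(dT) RT, reporter PCR, 6-FAM primer extension, HpaI cut, CE. Gain/loss of signal vs DMSO.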

[13] = ATG_M_06_CIS: Attagene CIS-FACTORIAL HepG2 Assay for M06 Transcription Factor (Internal Marker) (AID 2282950); details: HepG2 Attagene CIS-FACTORIAL M06 internal marker reporter; actives raise or lower the signal
Outline: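 Read-out is fluorescence of labelled reporter cDNA fragments resolved by capillary electrophoresis after RT-PCR. Cells: HepG2 carrying transfected cis-promoter reporter units, treated 24 h. Gain or loss of signal fitted relative to DMSO.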

[14] = molecular target: Hypoxia-inducible factor 1-alpha (Homo sapiens) (UniProt Q16665); assay: ATG_HIF1a_CIS: Attagene CIS-FACTORIAL HepG2 Assay for human Hypoxia Inducible Factor 1 (HIF1A) (AID 2282951); details: HepG2 Attagene cis-factorial HIF1a reporter transcription; actives raise or lower the signal
Sequence of Hypoxia-inducible factor 1-alpha (Homo sapiens) (Q16665 whole entry, looked up): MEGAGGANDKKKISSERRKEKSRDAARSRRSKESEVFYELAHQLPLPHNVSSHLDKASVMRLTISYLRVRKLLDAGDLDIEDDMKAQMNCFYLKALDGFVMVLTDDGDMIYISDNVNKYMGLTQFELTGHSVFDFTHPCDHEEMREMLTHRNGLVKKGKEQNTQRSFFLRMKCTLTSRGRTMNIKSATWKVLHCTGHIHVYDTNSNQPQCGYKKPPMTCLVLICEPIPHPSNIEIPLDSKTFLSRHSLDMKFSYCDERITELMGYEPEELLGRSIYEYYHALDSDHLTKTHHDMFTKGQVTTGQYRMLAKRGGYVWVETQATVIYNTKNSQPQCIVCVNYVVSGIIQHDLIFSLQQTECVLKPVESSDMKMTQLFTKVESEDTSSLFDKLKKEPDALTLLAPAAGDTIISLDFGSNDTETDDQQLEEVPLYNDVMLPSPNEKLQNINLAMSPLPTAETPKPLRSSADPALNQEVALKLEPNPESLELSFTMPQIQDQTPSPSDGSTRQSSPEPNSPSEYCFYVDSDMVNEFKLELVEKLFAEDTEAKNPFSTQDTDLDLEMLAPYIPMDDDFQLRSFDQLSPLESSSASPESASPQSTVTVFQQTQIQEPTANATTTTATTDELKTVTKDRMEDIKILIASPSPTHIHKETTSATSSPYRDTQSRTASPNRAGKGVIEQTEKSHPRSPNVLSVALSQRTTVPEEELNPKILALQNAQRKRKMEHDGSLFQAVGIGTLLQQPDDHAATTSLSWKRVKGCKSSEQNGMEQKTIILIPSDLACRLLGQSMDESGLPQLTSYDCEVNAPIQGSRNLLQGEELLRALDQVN
Outline: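 Measures endogenous transcription-factor activity through cis-regulated reporter mRNA in HepG2. Cells dosed 24 h; transcripts quantified by RT-PCR with 6-FAM-labelled products separated by capillary electrophoresis; DMSO serves as negative control.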

[15] = molecular target: Hepatocyte nuclear factor 6 (Homo sapiens) (UniProt Q9UBC0); assay: ATG_HNF6_CIS: Attagene CIS-FACTORIAL HepG2 Assay for human Hepatocyte Nuclear Factor 6 (HNF6) (AID 2282952); details: HepG2 Attagene cis-factorial HNF6 reporter transcription; actives raise or lower the signal
Sequence of Hepatocyte nuclear factor 6 (Homo sapiens) (Q9UBC0 whole entry, looked up): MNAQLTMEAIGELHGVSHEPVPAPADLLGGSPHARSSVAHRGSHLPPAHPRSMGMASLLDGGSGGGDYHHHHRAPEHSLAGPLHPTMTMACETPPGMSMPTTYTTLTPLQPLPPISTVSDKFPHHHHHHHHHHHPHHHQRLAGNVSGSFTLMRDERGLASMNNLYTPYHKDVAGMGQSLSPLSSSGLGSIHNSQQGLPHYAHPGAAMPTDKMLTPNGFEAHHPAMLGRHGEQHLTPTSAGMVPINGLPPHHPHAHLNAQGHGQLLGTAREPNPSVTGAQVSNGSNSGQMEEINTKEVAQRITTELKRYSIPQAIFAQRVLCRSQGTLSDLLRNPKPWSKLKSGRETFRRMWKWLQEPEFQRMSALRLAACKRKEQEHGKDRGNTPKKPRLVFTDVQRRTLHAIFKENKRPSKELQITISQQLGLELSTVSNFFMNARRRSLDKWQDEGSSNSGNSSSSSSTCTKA
Outline: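 Activity values derive from bidirectional fitting against DMSO of reporter mRNA levels, measured by capillary electrophoresis of labelled RT-PCR products from HepG2 cells exposed 24 h.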

[16] = molecular target: Heat shock factor protein 1 (Homo sapiens) (UniProt Q00613); assay: ATG_HSE_CIS: Attagene CIS-FACTORIAL HepG2 Assay for human Heat Shock Transcription Factor 1 (HSE) (AID 2282953); details: HepG2 HSE cis-reporter, Attagene RNA transcription; actives raise or lower the signal
Sequence of Heat shock factor protein 1 (Homo sapiens) (Q00613 whole entry, looked up): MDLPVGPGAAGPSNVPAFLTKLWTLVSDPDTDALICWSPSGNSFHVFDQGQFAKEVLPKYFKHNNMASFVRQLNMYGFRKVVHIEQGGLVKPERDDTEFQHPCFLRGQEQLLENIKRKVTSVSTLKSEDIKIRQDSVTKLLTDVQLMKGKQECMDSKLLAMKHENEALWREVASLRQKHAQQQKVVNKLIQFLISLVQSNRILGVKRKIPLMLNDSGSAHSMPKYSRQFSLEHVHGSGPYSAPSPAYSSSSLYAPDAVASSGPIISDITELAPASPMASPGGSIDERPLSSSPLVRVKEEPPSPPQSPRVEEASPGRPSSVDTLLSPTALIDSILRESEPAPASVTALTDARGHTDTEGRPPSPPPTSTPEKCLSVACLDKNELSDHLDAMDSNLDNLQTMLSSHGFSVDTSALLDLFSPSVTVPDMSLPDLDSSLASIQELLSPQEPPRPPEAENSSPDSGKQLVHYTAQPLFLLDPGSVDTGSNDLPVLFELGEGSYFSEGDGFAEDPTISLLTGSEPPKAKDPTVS
Outline: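 HepG2, transient MRTU transfection, cis-promoter reporters (endogenous TF activity). 24 h compound. RNA → oligo(dT) RT → PCR → 6-FAM primer extension → HpaI cut → CE. Bidirectional fit vs DMSO.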

[17] = ATG_MRE_CIS: Attagene CIS-FACTORIAL HepG2 Assay for human Metal Responsive Element (MRE) (AID 2282954); details: HepG2 MRE cis-reporter transcription, Attagene multiplex; actives raise or lower the signal
Outline: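 RT-PCR/capillary electrophoresis readout of reporter mRNA, 24 h post-dosing, in HepG2 cells transfected with multiplexed cis-regulated reporter constructs. Gain or loss of signal fitted bidirectionally against DMSO baseline.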

[18] = ATG_PBREM_CIS: Attagene CIS-FACTORIAL HepG2 Assay for human Phenobarbital-responsive Enhancer Module (PBREM) (AID 2282955); details: HepG2 PBREM cis-reporter, Attagene multiplexed transcription; actives raise or lower the signal
Outline: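 Fluorescence of labelled reporter cDNA fragments, resolved by capillary electrophoresis, gives mRNA induction in transfected HepG2 cells treated for 24 h; DMSO serves as negative control and baseline.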

[19] = ATG_GATA_CIS: Attagene CIS-FACTORIAL HepG2 Assay for human GATA Binding Protein (AID 2282944); details: HepG2 GATA cis-element reporter, Attagene multiplex mRNA; actives raise or lower the signal
Outline: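 Transient MRTU transfection, HepG2, 24 h compound exposure. Total RNA → oligo(dT) RT → PCR → 6-FAM primer extension → HpaI cut → CE. Bidirectional fit vs DMSO.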

Measured: AC50

Clc1cc(Cl)c(-c2c(Cl)c(Cl)cc(Cl)c2Cl)cc1Cl
not listed: [17] | [18] | [19]
inactive: all other assays above

C=CC(=C)CCCC(C)(C)OC(C)=O
not listed: [9] | [15] | [19]
inactive: all other assays above

Cc1ncc[nH]1
not listed: [18] | [19]
inactive: all other assays above

CCc1ccc(O)c(OC)c1
not listed: [19]
inactive: all other assays above

CC(O)C1CCCCC1 (centres undefined)
not listed: [9] | [13]
inactive: all other assays above

CC1(C)CCC[C@]2(C)[C@H]3CCO[C@]3(C)CC[C@@H]12
active: [1] 58.3 µM | [16] 178 µM
not listed: [9] | [13]
inactive: all other assays above

CC(=O)O[C@@H]1CC2CCC1(C)C2(C)C (some centres undefined)
not listed: [7]
inactive: all other assays above
